# Measurements published in publication PMC7862700, “An all-to-all approach to the identification of sequence-specific readers for epigenetic DNA modifications on cytosine”.
# Tests used:
# Assay in all cases: DAPPL (digital affinity profiling via proximity ligation, sequencing); 10 mM Tris-HCl pH 7.5, 50 mM NaCl, 1 mM DTT, 4% glycerol, room temperature, 30 min; GST-TFs on glutathione beads, 16-mer random dsDNA library, 0.1% formaldehyde crosslink after washing; high values mean tight binding
# FLI1 = biological target: T1, FLI1 (Homo sapiens, UniProt Q01543 1-452); conditions: protein: recombinant; tags: N-terminal GST; dsDNA, one strand shown
# T1 sequence: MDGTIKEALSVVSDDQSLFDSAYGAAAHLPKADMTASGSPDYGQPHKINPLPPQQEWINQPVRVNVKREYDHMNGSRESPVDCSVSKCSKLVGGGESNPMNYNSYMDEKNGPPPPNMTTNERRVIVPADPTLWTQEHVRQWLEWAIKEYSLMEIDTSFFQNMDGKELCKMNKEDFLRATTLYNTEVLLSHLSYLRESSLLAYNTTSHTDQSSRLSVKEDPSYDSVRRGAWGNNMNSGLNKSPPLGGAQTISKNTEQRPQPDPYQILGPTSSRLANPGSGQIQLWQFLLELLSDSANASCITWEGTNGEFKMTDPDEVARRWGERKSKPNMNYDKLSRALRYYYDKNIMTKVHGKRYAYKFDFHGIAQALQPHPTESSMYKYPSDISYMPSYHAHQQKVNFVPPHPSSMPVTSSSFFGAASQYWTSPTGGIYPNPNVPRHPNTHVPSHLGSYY
# How it was run: (§1)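 Each value of binding signal is a hexamer's read frequency for a factor divided by the same hexamer's frequency in the tag-only sample. Barcoded, bead-captured GST fusions of human transcription factors made in yeast were pooled with that sample and incubated with 200 nmole of a random double-stranded 16-mer DNA library in Tris/NaCl/DTT/glycerol buffer at room temperature for 30 min. Washing, 0.1% formaldehyde crosslinking, proximity ligation, PCR and Illumina NextSeq500 sequencing followed.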
# ELK1 = biological target: T2, ELK1 (Homo sapiens, UniProt P19419 1-428); conditions: protein: recombinant; tags: N-terminal GST; dsDNA, one strand shown
# T2 sequence: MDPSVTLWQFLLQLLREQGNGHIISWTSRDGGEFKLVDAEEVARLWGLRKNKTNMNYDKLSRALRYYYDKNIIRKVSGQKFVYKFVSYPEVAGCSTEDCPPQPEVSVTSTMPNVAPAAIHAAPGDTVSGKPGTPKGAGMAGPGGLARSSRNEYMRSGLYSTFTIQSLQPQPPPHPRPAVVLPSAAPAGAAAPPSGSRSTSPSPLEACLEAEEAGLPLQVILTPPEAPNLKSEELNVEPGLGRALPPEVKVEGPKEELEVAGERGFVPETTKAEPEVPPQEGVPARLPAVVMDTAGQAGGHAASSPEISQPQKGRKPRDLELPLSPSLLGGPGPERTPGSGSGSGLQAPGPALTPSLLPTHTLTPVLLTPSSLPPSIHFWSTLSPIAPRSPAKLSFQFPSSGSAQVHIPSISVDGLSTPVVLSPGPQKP
# How it was run: as §1
# GABPA = biological target: T3, GABPA (Homo sapiens, UniProt Q06546 1-454); conditions: protein: recombinant; tags: N-terminal GST; dsDNA, one strand shown
# T3 sequence: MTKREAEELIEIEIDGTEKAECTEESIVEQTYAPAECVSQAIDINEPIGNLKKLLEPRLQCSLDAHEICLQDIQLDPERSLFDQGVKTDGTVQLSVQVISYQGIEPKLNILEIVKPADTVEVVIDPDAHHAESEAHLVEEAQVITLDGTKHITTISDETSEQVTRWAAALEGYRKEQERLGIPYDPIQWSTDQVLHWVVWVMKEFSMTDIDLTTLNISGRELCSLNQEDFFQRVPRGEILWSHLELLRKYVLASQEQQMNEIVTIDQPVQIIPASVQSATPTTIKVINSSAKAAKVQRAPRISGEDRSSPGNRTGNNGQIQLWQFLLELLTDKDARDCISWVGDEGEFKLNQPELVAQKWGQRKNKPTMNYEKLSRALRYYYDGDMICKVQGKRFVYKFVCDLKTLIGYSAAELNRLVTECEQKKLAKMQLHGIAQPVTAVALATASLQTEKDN
# How it was run: as §1
# ERG = biological target: T4, ERG (Homo sapiens, UniProt P11308 1-479); conditions: protein: recombinant; tags: N-terminal GST; dsDNA, one strand shown
# T4 sequence: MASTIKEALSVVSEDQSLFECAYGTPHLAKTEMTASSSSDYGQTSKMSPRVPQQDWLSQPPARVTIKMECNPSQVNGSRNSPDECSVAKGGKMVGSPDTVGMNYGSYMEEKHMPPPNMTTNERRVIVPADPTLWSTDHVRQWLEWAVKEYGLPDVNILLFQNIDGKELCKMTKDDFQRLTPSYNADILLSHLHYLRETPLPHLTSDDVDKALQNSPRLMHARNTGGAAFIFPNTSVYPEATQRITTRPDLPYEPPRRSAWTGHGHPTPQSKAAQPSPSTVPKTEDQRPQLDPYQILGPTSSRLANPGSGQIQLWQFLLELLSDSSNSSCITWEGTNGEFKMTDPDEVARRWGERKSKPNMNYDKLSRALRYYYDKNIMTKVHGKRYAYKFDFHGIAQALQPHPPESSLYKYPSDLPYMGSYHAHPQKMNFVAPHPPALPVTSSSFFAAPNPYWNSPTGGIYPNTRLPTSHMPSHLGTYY
# How it was run: as §1
# ELF1 = ELF1 (Homo sapiens, UniProt P32519 1-619); conditions: protein: recombinant; tags: N-terminal GST; dsDNA, one strand shown
# Sequence of ELF1 (P32519 whole entry): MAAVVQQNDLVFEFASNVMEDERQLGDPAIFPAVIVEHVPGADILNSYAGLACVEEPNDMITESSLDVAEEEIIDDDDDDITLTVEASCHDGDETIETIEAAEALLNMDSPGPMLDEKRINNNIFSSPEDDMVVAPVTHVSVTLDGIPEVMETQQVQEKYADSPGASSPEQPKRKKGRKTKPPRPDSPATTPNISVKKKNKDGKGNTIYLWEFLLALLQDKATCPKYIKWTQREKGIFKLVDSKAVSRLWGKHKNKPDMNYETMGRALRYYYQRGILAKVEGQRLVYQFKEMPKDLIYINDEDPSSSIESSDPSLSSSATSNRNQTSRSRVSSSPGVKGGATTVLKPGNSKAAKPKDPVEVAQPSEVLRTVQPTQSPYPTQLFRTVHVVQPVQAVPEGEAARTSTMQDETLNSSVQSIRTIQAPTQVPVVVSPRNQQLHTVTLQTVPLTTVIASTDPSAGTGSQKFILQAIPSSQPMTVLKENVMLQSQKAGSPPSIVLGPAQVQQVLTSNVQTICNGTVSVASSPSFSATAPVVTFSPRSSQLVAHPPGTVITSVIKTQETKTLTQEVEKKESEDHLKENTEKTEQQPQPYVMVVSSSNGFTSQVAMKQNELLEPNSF
# How it was run: as §1
# EHF = biological target: T5, EHF (Homo sapiens, UniProt Q9NZC4 1-300); conditions: protein: recombinant; tags: N-terminal GST; dsDNA, one strand shown
# T5 sequence: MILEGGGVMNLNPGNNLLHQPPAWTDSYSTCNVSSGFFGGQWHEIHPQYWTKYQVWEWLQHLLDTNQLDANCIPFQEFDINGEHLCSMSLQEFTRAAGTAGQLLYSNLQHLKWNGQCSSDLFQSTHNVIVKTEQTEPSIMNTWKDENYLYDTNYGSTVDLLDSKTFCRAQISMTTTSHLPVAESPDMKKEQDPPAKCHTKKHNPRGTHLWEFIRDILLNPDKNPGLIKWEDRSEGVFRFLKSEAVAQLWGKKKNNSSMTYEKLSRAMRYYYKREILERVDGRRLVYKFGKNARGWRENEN
# How it was run: as §1
# SPI1 = SPI1 (Homo sapiens, UniProt P17947 1-270); conditions: protein: recombinant; tags: N-terminal GST; dsDNA, one strand shown
# How it was run: as §1
# SPIB = SPIB (Homo sapiens, UniProt Q01892 1-262); conditions: protein: recombinant; tags: N-terminal GST; dsDNA, one strand shown
# Sequence of SPIB (Q01892 whole entry): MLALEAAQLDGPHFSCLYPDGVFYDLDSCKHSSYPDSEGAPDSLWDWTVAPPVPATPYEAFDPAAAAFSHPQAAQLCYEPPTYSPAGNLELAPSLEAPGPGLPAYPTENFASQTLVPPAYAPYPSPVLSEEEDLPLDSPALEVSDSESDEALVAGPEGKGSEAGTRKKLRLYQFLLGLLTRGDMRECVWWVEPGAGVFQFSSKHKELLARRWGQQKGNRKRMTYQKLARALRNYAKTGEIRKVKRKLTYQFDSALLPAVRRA
# How it was run: as §1
# ELK3 = biological target: T6, ELK3 (Homo sapiens, UniProt P41970 1-407); conditions: protein: recombinant; tags: N-terminal GST; dsDNA, one strand shown
# T6 sequence: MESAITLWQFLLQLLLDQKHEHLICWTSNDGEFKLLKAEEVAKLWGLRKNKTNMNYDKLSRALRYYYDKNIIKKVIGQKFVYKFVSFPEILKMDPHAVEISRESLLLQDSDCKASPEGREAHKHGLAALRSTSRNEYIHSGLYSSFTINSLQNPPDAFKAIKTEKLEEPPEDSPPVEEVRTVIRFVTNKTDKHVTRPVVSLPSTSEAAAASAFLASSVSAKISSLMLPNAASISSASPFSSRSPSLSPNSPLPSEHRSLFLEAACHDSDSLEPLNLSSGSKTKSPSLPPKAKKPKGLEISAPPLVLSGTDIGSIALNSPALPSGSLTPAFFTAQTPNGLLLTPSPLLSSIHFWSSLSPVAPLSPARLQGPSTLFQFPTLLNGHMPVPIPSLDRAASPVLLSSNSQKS
# How it was run: as §1
# FEV = biological target: T7, FEV (Homo sapiens, UniProt Q99581 1-238); conditions: protein: recombinant; tags: N-terminal GST; dsDNA, one strand shown
# T7 sequence: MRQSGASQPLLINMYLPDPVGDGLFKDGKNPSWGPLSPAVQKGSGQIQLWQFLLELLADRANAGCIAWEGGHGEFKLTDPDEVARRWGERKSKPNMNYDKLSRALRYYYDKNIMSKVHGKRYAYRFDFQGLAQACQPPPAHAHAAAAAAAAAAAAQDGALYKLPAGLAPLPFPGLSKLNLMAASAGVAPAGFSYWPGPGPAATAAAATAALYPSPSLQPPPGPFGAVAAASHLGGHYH
# How it was run: as §1
# ETV5 = ETV5 (Homo sapiens, UniProt P41161 1-510); conditions: protein: recombinant; tags: N-terminal GST; dsDNA, one strand shown
# Sequence of ETV5 (P41161 whole entry): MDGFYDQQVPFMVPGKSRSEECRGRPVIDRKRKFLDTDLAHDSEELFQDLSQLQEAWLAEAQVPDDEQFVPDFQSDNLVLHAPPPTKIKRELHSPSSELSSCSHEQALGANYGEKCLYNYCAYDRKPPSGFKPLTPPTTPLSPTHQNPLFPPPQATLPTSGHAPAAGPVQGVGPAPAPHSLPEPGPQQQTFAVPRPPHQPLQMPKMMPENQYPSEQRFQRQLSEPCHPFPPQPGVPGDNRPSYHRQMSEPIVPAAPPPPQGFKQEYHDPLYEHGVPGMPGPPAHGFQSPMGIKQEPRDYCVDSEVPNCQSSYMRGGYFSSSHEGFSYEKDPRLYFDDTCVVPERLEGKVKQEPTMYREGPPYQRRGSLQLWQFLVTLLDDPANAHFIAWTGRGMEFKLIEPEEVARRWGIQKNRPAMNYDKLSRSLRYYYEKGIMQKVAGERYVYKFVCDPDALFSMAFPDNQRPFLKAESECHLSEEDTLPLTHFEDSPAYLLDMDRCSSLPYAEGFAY
# How it was run: as §1
# HSF1 = HSF1 (Homo sapiens, UniProt Q00613 1-529); conditions: protein: recombinant; tags: N-terminal GST; chain copies: 3; dsDNA, one strand shown
# Sequence of HSF1 (Q00613 whole entry): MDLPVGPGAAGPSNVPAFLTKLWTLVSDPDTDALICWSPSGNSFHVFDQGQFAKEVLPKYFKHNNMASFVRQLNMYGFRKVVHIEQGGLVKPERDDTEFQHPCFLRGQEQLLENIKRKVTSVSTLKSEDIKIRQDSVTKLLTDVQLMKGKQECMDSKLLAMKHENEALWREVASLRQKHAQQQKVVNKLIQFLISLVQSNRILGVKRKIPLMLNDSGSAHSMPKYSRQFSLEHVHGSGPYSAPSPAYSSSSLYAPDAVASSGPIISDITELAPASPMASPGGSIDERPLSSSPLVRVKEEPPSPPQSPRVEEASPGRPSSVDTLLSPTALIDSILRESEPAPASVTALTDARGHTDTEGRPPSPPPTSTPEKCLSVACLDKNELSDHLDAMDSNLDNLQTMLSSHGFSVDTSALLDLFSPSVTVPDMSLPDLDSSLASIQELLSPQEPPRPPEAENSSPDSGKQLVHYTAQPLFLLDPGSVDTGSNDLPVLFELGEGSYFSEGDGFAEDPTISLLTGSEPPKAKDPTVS
# How it was run: as §1
# SPIC = biological target: T8, SPIC (Homo sapiens, UniProt Q8N5J4 1-248); conditions: protein: recombinant; tags: N-terminal GST; dsDNA, one strand shown
# T8 sequence: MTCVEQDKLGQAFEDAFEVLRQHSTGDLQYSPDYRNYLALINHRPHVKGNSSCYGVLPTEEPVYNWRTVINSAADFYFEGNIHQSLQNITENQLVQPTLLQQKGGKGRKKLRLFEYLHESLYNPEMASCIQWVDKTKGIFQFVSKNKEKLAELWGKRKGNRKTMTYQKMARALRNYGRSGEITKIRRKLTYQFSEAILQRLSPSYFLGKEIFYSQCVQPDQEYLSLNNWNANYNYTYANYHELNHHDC
# How it was run: as §1
# ELF4 = ELF4 (Homo sapiens, UniProt Q99607 1-663); conditions: protein: recombinant; tags: N-terminal GST; dsDNA, one strand shown
# Sequence of ELF4 (Q99607 whole entry): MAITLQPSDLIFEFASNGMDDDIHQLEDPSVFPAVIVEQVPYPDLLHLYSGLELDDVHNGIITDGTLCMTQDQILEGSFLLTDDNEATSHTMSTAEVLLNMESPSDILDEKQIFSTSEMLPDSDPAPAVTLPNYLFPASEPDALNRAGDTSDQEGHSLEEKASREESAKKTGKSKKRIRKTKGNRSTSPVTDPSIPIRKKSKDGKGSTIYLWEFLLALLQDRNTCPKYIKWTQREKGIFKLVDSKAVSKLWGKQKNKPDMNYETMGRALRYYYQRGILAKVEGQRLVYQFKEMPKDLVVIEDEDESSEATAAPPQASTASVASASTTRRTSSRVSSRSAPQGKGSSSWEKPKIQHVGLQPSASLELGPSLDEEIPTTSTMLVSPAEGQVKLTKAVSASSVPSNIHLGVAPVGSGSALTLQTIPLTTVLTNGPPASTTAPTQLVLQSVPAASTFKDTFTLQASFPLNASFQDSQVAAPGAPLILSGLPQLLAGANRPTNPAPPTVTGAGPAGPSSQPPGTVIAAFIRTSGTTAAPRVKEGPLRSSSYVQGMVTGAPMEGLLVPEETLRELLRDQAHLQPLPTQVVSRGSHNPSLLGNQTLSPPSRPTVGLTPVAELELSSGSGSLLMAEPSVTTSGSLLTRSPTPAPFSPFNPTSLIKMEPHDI
# How it was run: as §1
# ELK4 = biological target: T9, ELK4 (Homo sapiens, UniProt P28324-2 1-405); conditions: protein: recombinant; tags: N-terminal GST; dsDNA, one strand shown
# T9 sequence: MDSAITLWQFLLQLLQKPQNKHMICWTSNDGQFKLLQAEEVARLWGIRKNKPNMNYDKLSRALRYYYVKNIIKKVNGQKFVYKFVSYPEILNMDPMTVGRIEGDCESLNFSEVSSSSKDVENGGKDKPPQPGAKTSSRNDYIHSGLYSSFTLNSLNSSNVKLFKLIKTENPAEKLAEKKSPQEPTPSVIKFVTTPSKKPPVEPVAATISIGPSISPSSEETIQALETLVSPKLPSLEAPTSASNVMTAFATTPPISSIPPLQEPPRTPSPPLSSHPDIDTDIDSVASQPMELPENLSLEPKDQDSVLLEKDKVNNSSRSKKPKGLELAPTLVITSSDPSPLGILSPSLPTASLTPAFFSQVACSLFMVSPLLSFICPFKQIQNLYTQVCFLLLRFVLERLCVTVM
# How it was run: as §1
# ETV2 = biological target: T10, ETV2 (Homo sapiens, UniProt O00321 1-342); conditions: protein: recombinant; tags: N-terminal GST; dsDNA, one strand shown
# T10 sequence: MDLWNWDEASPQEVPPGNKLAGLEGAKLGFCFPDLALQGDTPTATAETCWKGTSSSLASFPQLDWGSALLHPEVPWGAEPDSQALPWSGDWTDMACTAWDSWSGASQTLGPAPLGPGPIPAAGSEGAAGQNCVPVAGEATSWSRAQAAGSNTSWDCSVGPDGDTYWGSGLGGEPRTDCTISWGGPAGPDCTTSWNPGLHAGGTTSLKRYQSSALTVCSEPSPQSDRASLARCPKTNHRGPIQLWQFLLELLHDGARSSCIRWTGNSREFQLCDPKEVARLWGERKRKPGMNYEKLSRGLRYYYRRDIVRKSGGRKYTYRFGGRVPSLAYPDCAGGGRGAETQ
# How it was run: as §1
# ELF3 = biological target: T11, ELF3 (Homo sapiens, UniProt P78545 1-371); conditions: protein: recombinant; tags: N-terminal GST; dsDNA, one strand shown
# T11 sequence: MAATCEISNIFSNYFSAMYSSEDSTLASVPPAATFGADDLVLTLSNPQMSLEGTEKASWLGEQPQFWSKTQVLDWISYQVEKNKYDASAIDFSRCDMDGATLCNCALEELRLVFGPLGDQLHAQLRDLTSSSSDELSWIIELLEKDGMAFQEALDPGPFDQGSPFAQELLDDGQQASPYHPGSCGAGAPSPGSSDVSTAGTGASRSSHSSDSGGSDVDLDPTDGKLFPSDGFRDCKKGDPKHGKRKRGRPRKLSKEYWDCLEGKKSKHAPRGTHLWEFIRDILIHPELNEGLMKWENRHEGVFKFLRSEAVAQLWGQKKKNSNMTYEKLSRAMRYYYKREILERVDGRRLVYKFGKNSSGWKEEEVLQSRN
# How it was run: as §1
# CRX = CRX (Homo sapiens, UniProt O43186 1-299); conditions: protein: recombinant; tags: N-terminal GST; dsDNA, one strand shown
# Sequence of CRX (O43186 whole entry): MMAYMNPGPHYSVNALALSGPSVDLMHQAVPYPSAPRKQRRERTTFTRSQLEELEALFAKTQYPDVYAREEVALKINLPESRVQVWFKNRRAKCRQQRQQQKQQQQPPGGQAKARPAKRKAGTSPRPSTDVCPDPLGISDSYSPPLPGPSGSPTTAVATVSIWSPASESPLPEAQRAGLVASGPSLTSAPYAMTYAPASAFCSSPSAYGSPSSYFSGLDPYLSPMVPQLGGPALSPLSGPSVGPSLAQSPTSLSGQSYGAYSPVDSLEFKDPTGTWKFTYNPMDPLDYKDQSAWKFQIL
# How it was run: as §1
# ETV1 = ETV1 (Homo sapiens, UniProt P50549 1-477); conditions: protein: recombinant; tags: N-terminal GST; dsDNA, one strand shown
# Sequence of ETV1 (P50549 whole entry): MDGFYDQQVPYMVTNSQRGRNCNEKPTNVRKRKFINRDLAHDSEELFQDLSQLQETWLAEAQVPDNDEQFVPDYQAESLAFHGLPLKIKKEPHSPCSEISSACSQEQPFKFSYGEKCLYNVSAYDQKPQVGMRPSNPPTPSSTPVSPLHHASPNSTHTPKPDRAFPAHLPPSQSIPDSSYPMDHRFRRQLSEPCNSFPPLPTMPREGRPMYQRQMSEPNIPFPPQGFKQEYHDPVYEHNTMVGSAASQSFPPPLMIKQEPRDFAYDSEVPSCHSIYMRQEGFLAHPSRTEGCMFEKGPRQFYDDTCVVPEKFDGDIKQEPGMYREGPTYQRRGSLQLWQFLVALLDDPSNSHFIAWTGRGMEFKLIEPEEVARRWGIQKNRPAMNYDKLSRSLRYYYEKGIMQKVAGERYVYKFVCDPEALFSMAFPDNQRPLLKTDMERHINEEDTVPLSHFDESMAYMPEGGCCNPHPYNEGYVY
# How it was run: as §1
sequence,measurement,setting,value
TGCGAT,binding signal,FLI1,"1.12 fold enrichment (6-mer frequency, TF over GST control)"
same,binding signal,ELK1,"1.12 fold enrichment (6-mer frequency, TF over GST control)"
same,binding signal,GABPA,"1.28 fold enrichment (6-mer frequency, TF over GST control)"
same,binding signal,ERG,"1.18 fold enrichment (6-mer frequency, TF over GST control)"
same,binding signal,ELF1,"1.16 fold enrichment (6-mer frequency, TF over GST control)"
same,binding signal,EHF,"1.19 fold enrichment (6-mer frequency, TF over GST control)"
same,binding signal,SPI1,"1.2 fold enrichment (6-mer frequency, TF over GST control)"
same,binding signal,SPIB,"1.08 fold enrichment (6-mer frequency, TF over GST control)"
same,binding signal,ELK3,"1.31 fold enrichment (6-mer frequency, TF over GST control)"
same,binding signal,FEV,"1.08 fold enrichment (6-mer frequency, TF over GST control)"
same,binding signal,ETV5,"1.1 fold enrichment (6-mer frequency, TF over GST control)"
same,binding signal,HSF1,"1.23 fold enrichment (6-mer frequency, TF over GST control)"
same,binding signal,SPIC,"1.3 fold enrichment (6-mer frequency, TF over GST control)"
same,binding signal,ELF4,"1.2 fold enrichment (6-mer frequency, TF over GST control)"
same,binding signal,ELK4,"1.2 fold enrichment (6-mer frequency, TF over GST control)"
same,binding signal,ETV2,"1.17 fold enrichment (6-mer frequency, TF over GST control)"
same,binding signal,ELF3,"1.03 fold enrichment (6-mer frequency, TF over GST control)"
same,binding signal,CRX,"1.43 fold enrichment (6-mer frequency, TF over GST control)"
same,binding signal,ETV1,"1.06 fold enrichment (6-mer frequency, TF over GST control)"
